“And” between values parts separate entries of the source, which are not always exact repeats. Equal values may be shown once. About 2,000 (36%) of roughly 5,500 compounds were called active. Inconclusive results (about 18%) are left out. Rule as the data show it: active = normalized growth mostly below about 0.91 (no sharp cut-off); inconclusive = no clear call, values can overlap the other calls; inactive = mostly above about 0.92. This is one part of the list.
Assay: chemical genetic growth profiling, strain panel (AID 1159580);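 also: tested at 20 µM; growth read once vehicle control cultures reached saturation at 30 °C; 1 = growth at the plate median or of vehicle wells; lower values mean less growth of the strain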
Settings: S. cerevisiae deletion strains, growth OD

Measured: normalized growth

CC1(C)O[C@@H]2CC3C4CCC5=CC(=O)C=C[C@]5(C)[C@@]4(F)[C@@H](O)C[C@]3(C)[C@]2(C(=O)CO)O1 (some centres not stated)
inactive: locus YAL013W, strain DEP1, hits give low values 1.02 | locus YAL021C, strain ccr4, hits give low values 0.99 | locus YAL026C, strain drs2, hits give low values 1 | locus YAL030W, strain snc1, hits give low values 0.996 | locus YBL061C, strain skt5, hits give low values 0.98 | locus YBR009C, strain hhf1, hits give low values 0.992 | locus YBR021W, strain FUR4, hits give low values 0.946 | locus YBR023C, strain chs3, hits give low values 0.993 | locus YBR171W, strain sec66, hits give low values 1 | locus YBR229C, strain ROT2, hits give low values 1.01 | locus YBR231C, strain swc5, hits give low values 0.987 | locus YBR279W, strain paf1, hits give low values 0.991 | locus YCL011C, strain gbp2, hits give low values 1.02 | locus YCL016C, strain dcc1, hits give low values 0.968 | locus YCL029C, strain bik1, hits give low values 1 | locus YCL061C, strain MRC1, hits give low values 1.01 | locus YCL069W, strain vba3, hits give low values 1.01 | locus YCR088W, strain abp1, hits give low values 1.01 | locus YDL005C, strain med2, hits give low values 1 | locus YDL035C, strain GPR1, hits give low values 1.01 | locus YDL040C, strain nat1, hits give low values 0.988 | locus YDL074C, strain BRE1, hits give low values 1.12 | locus YDL101C, strain DUN1, hits give low values 1.01 | locus YDL134C, strain PPH21, hits give low values 1.01 | locus YDL185W, strain tfp1, hits give low values 1.01 | locus YDL192W, strain arf1, hits give low values 1.01 | locus YDR001C, strain nth1, hits give low values 1 | locus YDR069C, strain doa4, hits give low values 0.998 | locus YDR101C, strain arx1, hits give low values 0.992 | locus YDR137W, strain rgp1, hits give low values 1.01 | locus YDR150W, strain NUM1, hits give low values 1.02 | locus YDR159W, strain sac3, hits give low values 0.928 | locus YDR162C, strain NBP2, hits give low values 1.01 | locus YDR195W, strain ref2 0.954 | locus YDR297W, strain sur2, hits give low values 0.997 | locus YDR318W, strain mcm21, hits give low values 0.987 | locus YDR334W, strain swr1, hits give low values 0.997 | locus YDR335W, strain msn5, hits give low values 1.02 | locus YDR388W, hits give low values 0.997 | locus YDR392W, strain spt3, hits give low values 0.884 | locus YDR502C, strain sam2, hits give low values 0.999 | locus YEL003W, strain gim4, hits give low values 0.991 | locus YEL037C, strain rad23, hits give low values 1.02 | locus YEL061C, strain CIN8 (second series), hits give low values 1 | locus YEL061C, strain CIN8, hits give low values 1.01 | locus YER015W, strain faa2, hits give low values 0.991 | locus YER016W, strain bim1, hits give low values 0.975 | locus YER110C, hits give low values 0.998 | locus YER111C, strain swi4, hits give low values 0.999 | locus YER155C, strain BEM2 (second series), hits give low values 0.983 | locus YER155C, strain BEM2, hits give low values 0.966 | locus YER167W, strain BCK2, hits give low values 1.01 | locus YFR010W, strain ubp6, hits give low values 1.01 | locus YGL078C, strain dbp3, hits give low values 1 | locus YGL086W, strain mad1, hits give low values 0.997 | locus YGL167C, strain pmr1, hits give low values 0.988 | locus YGL173C, strain kem1, hits give low values 0.98 | locus YGL227W, strain vid30, hits give low values 1.01 | locus YGL240W, strain doc1, hits give low values 0.953 | locus YGL248W, strain PDE1, hits give low values 1.01 | locus YGL253W, strain hxk2, hits give low values 1.02 | locus YGR078C, strain PAC10, hits give low values 1.03 | locus YGR135W, strain pre9, hits give low values 0.996 | locus YGR229C, strain SMI1, hits give low values 1.02 | locus YGR252W, strain gcn5, hits give low values 0.97 | locus YHR013C, strain ard1, hits give low values 0.956 | locus YHR027C, strain rpn1, hits give low values 1 | locus YHR030C, strain SLT2, hits give low values 1.01 and 0.993 | locus YHR079C, strain IRE1 (second series), hits give low values 0.989 | locus YHR079C, strain IRE1, hits give low values 0.989 | locus YHR094C, strain hxt1, hits give low values 0.994 | locus YHR129C, strain ARP1, hits give low values 1.01 | locus YHR142W, strain chs7, hits give low values 1.02 | locus YHR200W, strain rpn10, hits give low values 0.995 | locus YIL066C, strain RNR3, hits give low values 1.02 | locus YIL073C, strain SPO22, hits give low values 1.05 | locus YIL125W, strain kgd1, hits give low values 0.998 | locus YIR030C, strain dcg1, hits give low values 1.01 | locus YJL092W, strain hpr5, hits give low values 1 | locus YJL095W, strain BCK1 (second series), hits give low values 1 | locus YJL095W, strain BCK1, hits give low values 1.01 and 0.992 | locus YJL115W, strain asf1, hits give low values 0.993 | locus YJL129C, strain trk1, hits give low values 1.01 | locus YJL134W, strain LCB3, hits give low values 1.01 | locus YJL154C, strain vps35, hits give low values 0.999 | locus YJL164C, strain tpk1, hits give low values 0.994 | locus YJL166W, strain qcr8, hits give low values 0.996 | locus YJL168C, strain set2, hits give low values 0.993 | locus YJL187C, strain SWE1 (second series), hits give low values 1.02 | locus YJL187C, strain SWE1, hits give low values 0.976 | locus YJR043C, strain POL32, hits give low values 0.997 | locus YJR066W, strain TOR1, hits give low values 0.947
